Test in all cases: modulators of BK channel variants, profiling panel, selectivity assay, cell-based, U2OS BacMam, thallium flux, beta subunits (AID 1259406);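 also: initial slope of Thallos dye fluorescence rise after thallium is added; log ratio against the mean of 0.3% DMSO vehicle wells on the same plate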
One experiment concerns F380Y. The note with it: at 30 µM.
The next experiment has as its system F380Y/beta1. Particulars: at 30 µM.
The test system of the next experiment is F380Y/beta2Delta. Particulars: at 30 µM.
The next experiment relates to F380Y/beta4. Particulars: at 30 µM.
Experiment [1] concerns the target Calcium-activated potassium channel subunit alpha-1 (Homo sapiens) + Leucine-rich repeat-containing protein 26 (Homo sapiens) (UniProt Q12791+Q2I0M4). The note with it: F380Y/Slo1WT/gamma1, at 30 µM.
A further experiment deals with R275C. The note with it: at 30 µM.
The next experiment concerns R275C/beta1. The note with it: at 30 µM.
For the next experiment, the system named is R275C/beta2Delta. The note with it: at 30 µM.
A further experiment relates to R275C/beta4. Particulars: at 30 µM.
In a further experiment the test system is R275C/Slo1WT/beta2. Particulars: at 30 µM.

Molecules are shown by their SMILES. Several values for one entry are separate records, joined by “and”; a condition that tells them apart may be missing. Equal values may be shown once. Unmarked numbers belong to inactive results. Activity calls are given as the source filed them.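 The calls were made as follows: active = thallium flux through the channel raised or lowered by more than 3 SD from vehicle-only wells, actives on both sides; inactive = the rest.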

Sequence of Calcium-activated potassium channel subunit alpha-1 (Homo sapiens) + Leucine-rich repeat-containing protein 26 (Homo sapiens) (Q2I0M4 whole entry, looked up, one chain of several): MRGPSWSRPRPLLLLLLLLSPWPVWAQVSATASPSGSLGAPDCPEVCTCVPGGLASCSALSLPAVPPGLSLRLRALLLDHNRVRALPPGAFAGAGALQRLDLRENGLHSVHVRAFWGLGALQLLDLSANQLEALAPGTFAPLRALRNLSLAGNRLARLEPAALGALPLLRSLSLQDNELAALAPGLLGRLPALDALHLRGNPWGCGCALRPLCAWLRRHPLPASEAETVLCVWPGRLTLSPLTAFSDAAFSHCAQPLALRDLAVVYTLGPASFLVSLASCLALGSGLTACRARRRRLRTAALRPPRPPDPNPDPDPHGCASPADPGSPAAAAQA

As for `CC(C)[C@H](N)C(=O)OCCOCn1cnc2c(=O)[nH]c(N)nc21`, the log fold change Tl+ flux was -0.0232 with F380Y; -0.0206 in the experiment with F380Y/beta1; -0.00659 with F380Y/beta2Delta; -0.0146 in the experiment with F380Y/beta4; 0.0174 in experiment [1]; -0.11 in the experiment on R275C. Besides, the log fold change Tl+ flux in the experiment on R275C/beta1 is 0.0176; in the experiment on R275C/beta2Delta, 0.0029; with R275C/beta4 it was 0.0146; in the experiment on R275C/Slo1WT/beta2, -0.011.
With `O=C1Nc2ccc(Cl)cc2[C@@](C#CC2CC2)(C(F)(F)F)O1`, the log fold change Tl+ flux is 0.0449 in the experiment with F380Y; 0.167 (active) in the experiment with F380Y/beta1; 0.0472 in the experiment with F380Y/beta2Delta; 0.0723 in the experiment on F380Y/beta4; 0.0446 in experiment [1]; -0.166 (active) in the experiment with R275C. The log fold change Tl+ flux with R275C/beta1 was 0.275 (active); in the experiment on R275C/beta2Delta it was 0.119 (active); in the experiment with R275C/beta4, 0.11 (active); with R275C/Slo1WT/beta2, -0.0224.
As to `C[C@@H]1C[C@H]2[C@@H]3C[C@H](F)C4=CC(=O)C(Cl)=C[C@]4(C)[C@@]3(F)[C@@H](O)C[C@]2(C)[C@@]1(O)C(=O)CO`, the log fold change Tl+ flux is 0.0685 in the experiment on F380Y; 0.0734 in the experiment with F380Y/beta1; -0.0145 with F380Y/beta2Delta; 0.131 (active) with F380Y/beta4; 0.0637 in experiment [1]; 0.0158 in the experiment on R275C. The log fold change Tl+ flux in the experiment with R275C/beta1 is 0.354 (active); with R275C/beta2Delta it was 0.0934; in the experiment with R275C/beta4, 0.148 (active); in the experiment on R275C/Slo1WT/beta2, 0.0468.
On to `CC(=O)O[C@H]1C[C@@H]2CC[C@@H]3[C@H](CC[C@@]4(C)[C@H]3C[C@H]([N+]3(C)CCCCC3)[C@@H]4OC(C)=O)[C@@]2(C)C[C@@H]1N1CCCCC1`, for which the log fold change Tl+ flux in the experiment on F380Y was 0.0327; with F380Y/beta1, 0.014; in the experiment with F380Y/beta2Delta, 0.00769; in the experiment on F380Y/beta4, 0.00267; in experiment [1] it was -0.00222; in the experiment on R275C it was -0.114 (active). Moreover, the log fold change Tl+ flux in the experiment on R275C/beta1 is 0.00114; in the experiment with R275C/beta2Delta, -0.0355; with R275C/beta4, 0.018; in the experiment on R275C/Slo1WT/beta2, 0.0408.
With `O=C(O)/C=C/c1ccc(Cn2ccnc2)cc1`, the log fold change Tl+ flux in the experiment with F380Y is 0.00524; in the experiment with F380Y/beta1, 0.0144; in the experiment with F380Y/beta2Delta it was -0.0133; in the experiment on F380Y/beta4 it was 0.00948; in experiment [1] it was -0.0199; with R275C, 0.0013. Also, the log fold change Tl+ flux in the experiment with R275C/beta1 was 0.0161; in the experiment with R275C/beta2Delta, 0.00561; with R275C/beta4, -0.0096; with R275C/Slo1WT/beta2 it was 0.0187.
As to `COc1ccc(CN2CCN(C(c3ccc(F)cc3)c3ccc(F)cc3)CC2)c(OC)c1OC`, the log fold change Tl+ flux in the experiment with F380Y is -0.0546; in the experiment with F380Y/beta1, 0.0295; in the experiment with F380Y/beta2Delta it was -0.015; in the experiment with F380Y/beta4 it was 0.0162; in [1], -0.00669; with R275C it was -0.0264. Moreover, the log fold change Tl+ flux in the experiment with R275C/beta1 is -0.0636; with R275C/beta2Delta, -0.0699; in the experiment on R275C/beta4, 0.0197; in the experiment with R275C/Slo1WT/beta2 it was -0.00919.
`CN1CCN(c2c(F)cc3c(=O)c(C(=O)O)cn4c3c2SCC4)CC1`: the log fold change Tl+ flux in the experiment on F380Y was 0.0311; in the experiment on F380Y/beta1 it was 0.0284; in the experiment on F380Y/beta2Delta, 0.0235; with F380Y/beta4, -0.00383; in experiment [1], 0.0303; with R275C it was -0.068. The log fold change Tl+ flux is 0.019 in the experiment with R275C/beta1, 0.0239 in the experiment with R275C/beta2Delta, 0.00729 in the experiment on R275C/beta4 and -0.0231 in the experiment with R275C/Slo1WT/beta2.
In the case of `NCC1CCC(C(=O)Oc2ccc(CCC(=O)O)cc2)CC1` (stereo not given), the log fold change Tl+ flux was -0.0268 with F380Y; -0.0246 in the experiment with F380Y/beta1; -0.0278 with F380Y/beta2Delta; -0.00261 in the experiment with F380Y/beta4; 0.0182 in [1]; -0.0458 in the experiment with R275C. Further, the log fold change Tl+ flux in the experiment on R275C/beta1 was 0.036; in the experiment with R275C/beta2Delta, 0.00228; in the experiment on R275C/beta4, -0.0367; with R275C/Slo1WT/beta2, -0.00395.
`O=C(NCCN1CCOCC1)c1ccc(Cl)cc1`: the log fold change Tl+ flux in the experiment with F380Y was -0.0393; with F380Y/beta1, -0.0206; with F380Y/beta2Delta, -0.0313; with F380Y/beta4, -0.0725; in experiment [1], -0.000886; in the experiment on R275C, -0.0119. Moreover, the log fold change Tl+ flux was -0.015 with R275C/beta1, -0.0276 with R275C/beta2Delta, -0.0049 in the experiment on R275C/beta4 and -0.0216 with R275C/Slo1WT/beta2.
On to `Cc1cn([C@H]2C=C[C@@H](CO)O2)c(=O)[nH]c1=O`, for which the log fold change Tl+ flux was -0.00288 and 0.0465 in the experiment with F380Y; 0.0156 and 0.0441 in the experiment on F380Y/beta1; 0.00122 and 0.00603 in the experiment on F380Y/beta2Delta; -0.027 and 0.00706 with F380Y/beta4; 0.0426 and -0.00611 in experiment [1]; -0.1 and -0.00698 in the experiment with R275C. Besides, the log fold change Tl+ flux in the experiment on R275C/beta1 is -0.02 and 0.0272; in the experiment with R275C/beta2Delta, -0.0201 and 0.00371; with R275C/beta4, 0.0202 and -0.00131; with R275C/Slo1WT/beta2, 0.0395 and 0.0392.
For `C[C@@H]1C[C@H]2[C@@H]3CCC4=CC(=O)C=C[C@]4(C)[C@@]3(F)[C@@H](O)C[C@]2(C)[C@H]1C(=O)CO`, the log fold change Tl+ flux with F380Y was 0.0533; with F380Y/beta1, 0.0836; in the experiment with F380Y/beta2Delta, 0.0651; with F380Y/beta4 it was 0.0601; in [1] it was 0.0369; in the experiment with R275C it was -0.061. In addition, the log fold change Tl+ flux in the experiment with R275C/beta1 was 0.178 (active); with R275C/beta2Delta, 0.0622; in the experiment with R275C/beta4, 0.0336; in the experiment with R275C/Slo1WT/beta2, 0.0113.
In the case of `COc1cc(C)nc(-n2nc(C)cc2OC)n1`, the log fold change Tl+ flux in the experiment on F380Y is -0.0134; in the experiment with F380Y/beta1, -0.00765; in the experiment with F380Y/beta2Delta, -0.0214; in the experiment on F380Y/beta4, -0.018; in experiment [1], -0.00579; in the experiment on R275C, 0.031. The log fold change Tl+ flux with R275C/beta1 was 0.00544; in the experiment on R275C/beta2Delta it was 0.0107; with R275C/beta4, -0.0217; in the experiment on R275C/Slo1WT/beta2, -0.00369.

Values taken from PubChem BioAssay.
